Source: PubChem BioAssay (NCI)
The panel holds about 79,000 compounds, 15% with a hit somewhere; the sample as a whole holds those more often. Values without a mark were called inactive. Activity calls are given as the source filed them. Rule as the data show it: active = growth inhibition above about 70%; inactive = the rest.

Legend:
[1] = NCI Yeast Anticancer Drug Screen. Data for the rad50 strain (AID 155);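 also: 0% = growth of vehicle-only cultures of the same strain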; conditions: S. cerevisiae rad50 strain growth inhibition, stronger effect = higher value
Outline: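 Yeast carrying a defined DNA repair defect were exposed to test compounds, and growth was compared with vehicle-treated controls to give percent inhibition.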

[2] = NCI Yeast Anticancer Drug Screen. Data for the mec2-1 strain (AID 157); conditions: S. cerevisiae mec2-1 strain, stronger effect = higher value
Outline: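 Strain: mec2-1 (DNA repair/cell cycle alteration). Compound exposure, then growth measured; inhibition expressed relative to vehicle.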

[3] = NCI Yeast Anticancer Drug Screen. Data for the sgs1 mgt1 strain (AID 161);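 also: 0% = growth of cultures given vehicle only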; conditions: S. cerevisiae sgs1 mgt1 strain, stronger effect = higher value
Outline: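 Mutant yeast exposed to compound; growth scored against vehicle-only wells.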

[4] = NCI Yeast Anticancer Drug Screen. Data for the cln2 rad14 strain (AID 165);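 also: 0% = growth equal to vehicle treated cultures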; conditions: S. cerevisiae cln2 rad14 strain, stronger effect = higher value
Outline: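 Compounds are applied to the cln2 rad14 yeast strain, and growth is then compared with that of vehicle-treated cultures to give inhibition.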

[5] = NCI Yeast Anticancer Drug Screen. Data for the bub3 strain (AID 167); conditions: S. cerevisiae bub3 mutant strain, stronger effect = higher value
Outline: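 Compounds were applied to a genetically altered yeast strain carrying a cell-cycle control defect. Growth inhibition was scored against vehicle-treated controls.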

[6] = NCI Yeast Anticancer Drug Screen. Data for the mlh1 rad18 strain (AID 175); conditions: S. cerevisiae mlh1 rad18 strain growth inhibition, stronger effect = higher value
Outline: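 Read-out is yeast growth inhibition, calculated against vehicle-only controls. The compound was applied to a strain engineered with DNA damage repair alterations.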

[7] = at 5.0 µM (retest, dose inferred, filed as 0.5)
[8] = at 50.0 µM (retest, dose inferred, filed as 5.0)

Row | Compound | growth inhibition [1, 7] | growth inhibition [1, 8] | growth inhibition ([1]; at 50.0 µM) | growth inhibition [2, 7] | growth inhibition [2, 8] | growth inhibition ([2]; at 50.0 µM) | growth inhibition [3, 7] | growth inhibition [3, 8] | growth inhibition ([3]; at 50.0 µM) | growth inhibition [4, 7] | growth inhibition [4, 8] | growth inhibition ([4]; at 50.0 µM) | growth inhibition [5, 7] | growth inhibition [5, 8] | growth inhibition ([5]; at 50.0 µM) | growth inhibition [6, 7] | growth inhibition [6, 8] | growth inhibition ([6]; at 50.0 µM)
1 | O=[N+]([O-])c1ncn(C2OC(CO)C(O)C2O)c1S (stereo unspecified) | -5% | -3% | -2.85% | 2% | -8% | 24.6% | -1% | -3% | 14.6% | -3% | -5% | 66.1% | -12% | -14% | 1.15% | -6% | -8% | 8.05%
2 | FC(F)(F)c1ccc(NC(=S)SCc2ccc3c(c2)OCO3)cc1 | -5% | 0% | 74.5% (active) | -5% | -1% | 95% (active) | -3% | 25% | 93.3% (active) | -11% | -15% | 86.3% (active) | -8% | -6% | 87% (active) | -8% | 24% | 93.2% (active)
3 | CC(=O)OCCC1=CCC2CC1C2(C)C (stereo unspecified) | -2% | 2% | -22.6% | -40% | 4% | 7.2% | -3% | 4% | -12.8% | -6% | -7% | 23.4% | -10% | -5% | -16.2% | -3% | 3% | -10.7%
4 | COC(=O)CSc1nc2[nH]c(SC)c(C(N)=O)c2c(=O)n1-c1ccccc1 | -2% | -4% | 2.35% | -2% | -22% | 29.4% | 3% | -7% | 7.25% | -5% | 3% | 46.2% | 18% | 21% | 7.8% | -14% | -19% | 9.8%
5 | NC(=O)c1ccc[n+](CC(=O)Nc2ccc(Cl)cc2)c1 | 2% | -3% | 5.6% | -9% | -4% | -1.35% | -5% | -28% | -7.2% | -1% | -6% | -57.3% | 0% | -11% | 31% | 11% | 4% | -13.9%
6 | Oc1ccc(N=Nc2ccc(Cl)cc2)cc1O | -30% | 98% (active) | 98.4% (active) | -8% | 98% (active) | 98.3% (active) | 8% | 98% (active) | 98.5% (active) | -7% | 97% (active) | 97.7% (active) | -35% | 98% (active) | 97.8% (active) | -7% | 98% (active) | 98.2% (active)
7 | C/C(=N\NC(=S)N1CCCC1)c1nc2ncccc2[nH]1 | -20% | 97% (active) | 85.9% (active) | -3% | 94% (active) | 84.8% (active) | -2% | 95% (active) | 83.2% (active) | -38% | 97% (active) | 81.7% (active) | -40% | 98% (active) | 87% (active) | 12% | 97% (active) | 82% (active)
8 | CC(=O)NC1=C(Cl)C(=O)c2ccccc2C1=O | 91% (active) | 99% (active) | 99.5% (active) | 93% (active) | 99% (active) | 99.5% (active) | 70% (active) | 100% (active) | 99.7% (active) | 21% | 99% (active) | 98.8% (active) | 96% (active) | 99% (active) | 99.4% (active) | 96% (active) | 99% (active) | 99.5% (active)
9 | CC1(C)CC(=O)C(c2ccccc2[N+](=O)[O-])=C(O)C1 | 4% | 6% | 99.6% (active) | 11% | 20% | 99.3% (active) | 4% | 8% | 69.6% | 5% | 24% | 90.3% (active) | -6% | -1% | 98.3% (active) | -2% | 7% | 99.2% (active)
10 | C1=C([P+](c2ccccc2)(c2ccccc2)c2ccccc2)CCCC1 | 22% | 93% (active) | 89.8% (active) | -2% | 91% (active) | 92.2% (active) | 13% | 84% (active) | 88.5% (active) | 24% | 90% (active) | 86.5% (active) | -8% | 92% (active) | 87.5% (active) | 14% | 91% (active) | 91.9% (active)
11 | COc1ccc2c(c1)CCCN2CCCCCCCCCN1CCCCC1 | 31% | 36% | 62% | 27% | 53% | 57.9% | 45% | 81% (active) | 82.8% (active) | 35% | 44% | 42.4% | 45% | 76% (active) | 79.6% (active) | 47% | 63% | 69%
12 | c1ccc2c3[nH]c(c2c1)=Nc1ccc(cc1)-c1nc2ccc(cc2o1)N=c1[nH]c(c2ccccc12)=Nc1ccc2nc(oc2c1)-c1ccc(cc1)N=3 | 28% | 94% (active) | 78.2% (active) | 18% | 93% (active) | 84.8% (active) | 30% | 94% (active) | 82.7% (active) | 17% | 81% (active) | 84% (active) | 31% | 95% (active) | 77% (active) | 50% | 93% (active) | 88.6% (active)
13 | O=[N+]([O-])c1ccc2c(c1)[n+]([O-])c1[nH]c3ccccc3c1[n+]2[O-] (tested in a mixture with another compound) | 85% (active) | 88% (active) | 93.2% (active) | 55% | 89% (active) | 87.4% (active) | 68% | 91% (active) | 82.9% (active) | 48% | 85% (active) | 89.8% (active) | 64% | 90% (active) | 81.8% (active) | 78% (active) | 91% (active) | 86.3% (active)
14 | O=S(=O)(O)CNc1cc(Cl)cc(Cl)c1 | 34% | 78% (active) | 13.9% | 9% | 28% | -5% | 1% | 17% | 2.3% | 4% | 16% | -53.4% | 6% | 85% (active) | 2.1% | 8% | 33% | 41.8%
15 | CCCCCCOC(=O)CCC(=O)OCCCCCC | -7% | -20% | -2.7% | -3% | -20% | 17.9% | -1% | 15% | 23.5% | 32% | 23% | 41.1% | 16% | 43% | 63.8% | -15% | -9% | 24.1%
16 | CC(CC(=O)c1ccc2sc3ccccc3c2c1)C(=O)O (stereo unspecified) | 6% | 35% | 58.4% | -4% | 47% | 33.6% | 14% | 62% | 49.2% | -2% | 24% | 60.4% | -2% | 21% | 27.3% | 15% | 59% | 56.8%
17 | N#Cc1ccccc1NC1OCC(O)C(O)C1O (stereo unspecified) | -149% | -139% | 0.45% | -45% | -45% | -3.35% | -61% | -79% | 10.6% | -58% | -53% | 16.1% | -67% | -74% | 7.2% | -145% | -105% | -3.35%
